Assay results taken from the supplement of paper PMC4166925.
± gives the standard deviation of the averaged measurements. The full ranking holds about 33,000 sequences; the median of “E-score (dimensionless, -0.5 to 0.5)” is about -0.049, and the highest 2% start at about 0.37. What follows is part of a selection rich in the highest values, with near analogues and random picks from the rest.

System: T1, PmTbr T-box DNA-binding domain (GST fusion)
T1 sequence: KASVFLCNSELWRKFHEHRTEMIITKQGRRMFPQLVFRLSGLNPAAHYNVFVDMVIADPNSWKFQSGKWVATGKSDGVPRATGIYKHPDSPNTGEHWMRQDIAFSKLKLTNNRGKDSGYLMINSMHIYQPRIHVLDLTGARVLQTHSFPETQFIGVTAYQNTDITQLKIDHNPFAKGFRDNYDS
Assay: PBM E-score of 8-mer (E-score (dimensionless, -0.5 to 0.5)); Tbr is Tbrain of the sea star Patiria miniata (Pm) or the sea urchin Strongylocentrotus purpuratus (Sp); higher = stronger binding preference
Settings: the construct has about 5 more residues each side
Procedure, shortened: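 Expression of GST-fused Tbr T-box DNA-binding domains, each holding the full T-box plus roughly five flanking residues, was carried out in BL21 E. coli at 20 °C, with purification by glutathione affinity chromatography. Universal Agilent arrays made double-stranded by primer extension were incubated with the protein at 200 nM in PBS (pH 7.5), then scanned and quantified. All ungapped 8-mers were scored from probe intensities, and each received an enrichment E-score from the Universal PBM Analysis Suite, averaged over duplicate arrays.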

Sequence | PBM E-score of 8-mer
CGTGAGAC | 0.258 ± 0.044
CGTTAACG | 0.266 ± 0.015
CATAACAA | 0.0483 ± 0.038
GACACTGA | 0.157 ± 0.016
CGGAGTCC | -0.183 ± 0.043
CTAATAGC | 0.0155 ± 0.017
ACGAGAGG | 0.0873 ± 0.05
CAGGTGGC | 0.364 ± 0.018
ATTCACGC | 0.4258 ± 0.0014
ACTTGGCA | 0.239 ± 0.015
GATCACGC | 0.287 ± 0.017
CCTGACAG | 0.218 ± 0.036
AAGTGTTA | 0.467 ± 0.0064
GGTGTCCA | 0.294 ± 0.021
CCCCAGAC | -0.109 ± 0.082
CCAACACC | 0.443 ± 0.011
CGTTAACC | 0.0384 ± 0.0052
GCGCGTGA | 0.322 ± 0.0044
AATTACCG | 0.0948 ± 0.036
GCACAGGA | -0.162 ± 0.05
AGCTGTGG | 0.0136 ± 0.075
TATGCGAA | 0.157 ± 0.0088
ATCCATTG | -0.235 ± 0.089
GAACCTAC | -0.179 ± 0.00047

Sequence | PBM E-score of 8-mer
ACGTGACG | 0.346 ± 0.0083
CGCTCGGC | -0.148 ± 0.02
TGCGCGAA | 0.307 ± 0.017
CAGGTGCA | 0.277 ± 0.021
CAGGTGAC | 0.4485 ± 0.0027
GTCATCAC | 0.2787 ± 0.00098
AAACCATC | -0.0959 ± 0.018
GAGGTGAA | 0.294 ± 0.0035
GGCACCAC | 0.225 ± 0.022
GGGGGCGA | 0.01664 ± 0.00016
AGGGGGTG | 0.316 ± 0.027
AACAGCCT | 0.145 ± 0.021
AGATGTGC | 0.163 ± 0.018
AAGTGTCG | 0.44424 ± 0.0003
CTCGCACA | 0.375 ± 0.0071
AAACCAAC | -0.0437 ± 0.062
CCAGCTGA | -0.0424 ± 0.022
AGGTGACG | 0.4629 ± 0.0014
GTCCAATA | -0.21 ± 0.0092
AGTGTTGC | 0.3558 ± 0.0028
AAGCGAAT | -0.167 ± 0.0081
AGCGTTCG | 0.214 ± 0.068
GATAACAA | 0.212 ± 0.042
CCCAGGTA | -0.102 ± 0.03

Sequence | PBM E-score of 8-mer
GGAGTTCA | -0.0635 ± 0.036
ATGGTGCG | 0.187 ± 0.036
ACTGCGAC | 0.0881 ± 0.0041
AGTGTCAC | 0.449 ± 0.0029
ATTATGCG | -0.162 ± 0.031
GCCAAGCA | -0.0191 ± 0.018
AACACTTC | 0.442 ± 0.014
CCAGTGCG | 0.133 ± 0.074
CGCGCATC | 0.0691 ± 0.012
CCTGAGAG | 0.208 ± 0.03
ATAGTGTG | 0.393 ± 0.033
AAGTGTAA | 0.381 ± 0.05
GGCTGGAA | -0.127 ± 0.064
ATGAATCA | -0.129 ± 0.0053
GCTGTCAA | 0.323 ± 0.014
AACCTGTA | -0.252 ± 0.046
ATCATCAC | 0.381 ± 0.008
ATGACACC | 0.463 ± 0.0098
CACACTGA | 0.2581 ± 0.00048
TACCATAA | -0.0564 ± 0.0014
ACTTAAGA | -0.0828 ± 0.02
ACGCGCGA | 0.3693 ± 0.0027
GGTGACGA | 0.429 ± 0.013
GCCTGTGA | 0.107 ± 0.014

Sequence | PBM E-score of 8-mer
CAGCACAG | -0.0973 ± 0.029
TTCGCGAA | 0.3702 ± 0.0034
ATTTCGCC | -0.0762 ± 0.14
GGAGTGGA | -0.0457 ± 0.03
CACCCAAG | 0.263 ± 0.023
ACTAGACC | -0.3241 ± 0.0027
ACTAACAA | 0.214 ± 0.032
CCCGCACC | 0.3 ± 0.031
GCAGGTAA | -0.0867 ± 0.05
AGATGCCA | -0.00611 ± 0.051
GCTGTTAA | 0.199 ± 0.089
CCACTTCA | 0.13 ± 0.034
GTGCTAAC | 0.453 ± 0.0072
CGCGCTAG | 0.159 ± 0.019
AAGGTGAC | 0.426 ± 0.011
CCACTTCG | 0.254 ± 0.028
ACTGCTGA | 0.181 ± 0.035
CGAAAAAA | 0.00041 ± 0.062
GGGGTGTA | 0.175 ± 0.0049
AATCACAG | 0.0723 ± 0.038
TAACACCA | 0.451 ± 0.0075
GTCACATA | 0.263 ± 0.0064
